Screening results: PubChem, several laboratories
A selection: hits, their analogues and other compounds. The true share with any hit is near 3.5%.
TROY signal inh: inhibitors of TROY-driven NF-kB signaling, primary screen, Q293 LMP1-TROYcd cells, NF-kB luciferase, uHTS; actives 0.98% (n = 360,000); Q293 LMP1-TROYcd NF-kB luciferase reporter, 4 h; inhibition, % at 10 µM;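 active = compounds whose plate-normalised and pattern-corrected inhibition of the luciferase reporter signal at the single screening dose is 50% or more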
HSP90 inh: HSP90 inhibitors, primary screen, cell lysate, luminescence | Heat shock protein HSP 90 (rabbit reticulocyte lysate; luciferase refolding) | Rabbit reticulocyte lysate, luciferase refolding luminescence, 3 h | inhibition, % at 5.6 µM | actives 0.91% (n = 290,000);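 active = inhibition above the screen-wide mean plus 3 SD, computed separately per campaign, cut at about 16% in these data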;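 note: 0% = DMSO wells and 100% = 60 µM geldanamycin wells; inhibitors lower the luminescence because luciferase stays unfolded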
Platelet DG rel: inhibitors of platelet dense granule secretion, primary screen, cell-based, MLPCN, human platelets; AID 1663, 2009; inhibition, %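 (compounds screened at 7.5 µM in platelet-rich plasma)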; actives 0.22% (n = 300,000); human platelet-rich plasma, SFLLRN dense granule ATP release, luminescence;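 active = mean replicate score, as percent of positive control, at or above 50; inconclusive = mean below 50 but at least one replicate at or above 50; inactive = mean and every replicate below 50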
TRAIL sens C8: viability loss with TRAIL in NB7+C8 cells, primary screen, TRAIL sensitizer project, cell-based, ATPlite luminescence; inhibition (viability loss, TRAIL sensitization), % at 10 µM; actives 1% (n = 360,000); AID 624354, 2012;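 active = compounds causing at least 50% loss of cell viability in the single-dose screen, relative to plate controls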
PPC-1+TRAIL kill: compounds killing PPC-1 cancer cells with TRAIL present, primary screen, TRAIL potentiator project, ATPLite luminescence, uHTS; PPC-1 cells + TRAIL, ATPLite viability luminescence; cell killing (% activity), % at 4 µM or 5 µM; actives 0.41% (n = 220,000);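 active = cell killing above 50% in the first pass at 4 µM, then a duplicate retest at 5 µM averaging 50% or more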;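 note: plate controls were cells with TRAIL plus DMSO for no effect and medium-only wells lacking cells for full effect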
TWEAK-Fn14 inh: inhibitors of TWEAK-Fn14 signaling, primary screen, luciferase reporter cells, uHTS; TWEAK-stimulated Fn14 reporter cells, luciferase luminescence, 8 h; inhibition, % at 10 µM; actives 2% (n = 360,000); in the data active = inhibition above about 50%
HSP90 confirm: HSP90 inhibitors, confirmation, cell lysate, luminescence; shares compounds with HSP90 inh; rabbit reticulocyte lysate, luciferase refolding luminescence, 3 h; inhibition, % at 5.9 µM; actives 64% (n = 2,300); in the data active = inhibition above about 18%;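 note: 0% = vehicle wells and 100% = reference inhibitor wells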
FLuc counter: firefly luciferase inhibitors, HSP90 counter-screen, confirmation, artefact control for HSP90 inhibitor project, biochemical, luminescence, triplicate; shares compounds with HSP90 inh; inhibition, % at 5.9 µM; purified native firefly luciferase; actives 48% (n = 2,300);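 active = inhibition above the mean inhibition of all tested sample wells plus 3 SD, cut at about 10% in these data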;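 note: 0% = DMSO with luciferase and 100% = wells lacking luciferase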
Target sequence (P08659 whole entry, looked up): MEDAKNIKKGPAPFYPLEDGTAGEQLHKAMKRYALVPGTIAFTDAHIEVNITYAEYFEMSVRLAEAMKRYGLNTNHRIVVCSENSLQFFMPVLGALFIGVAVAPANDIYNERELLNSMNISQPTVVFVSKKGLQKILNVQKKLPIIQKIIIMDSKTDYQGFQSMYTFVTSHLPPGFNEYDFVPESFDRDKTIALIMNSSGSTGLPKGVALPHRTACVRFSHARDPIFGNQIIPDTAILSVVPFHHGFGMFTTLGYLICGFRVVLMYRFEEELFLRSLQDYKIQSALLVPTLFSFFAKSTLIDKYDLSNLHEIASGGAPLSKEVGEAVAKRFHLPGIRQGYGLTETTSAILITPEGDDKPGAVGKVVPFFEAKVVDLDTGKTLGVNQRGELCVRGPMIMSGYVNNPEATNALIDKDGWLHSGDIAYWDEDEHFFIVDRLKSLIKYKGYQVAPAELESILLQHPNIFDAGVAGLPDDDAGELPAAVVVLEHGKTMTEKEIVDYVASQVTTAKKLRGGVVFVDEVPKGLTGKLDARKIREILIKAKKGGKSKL
* hit, by the source's call; u = inconclusive; x = not tested or not shown.

SMILES | TROY signal inh | HSP90 inh | Platelet DG rel | TRAIL sens C8 | PPC-1+TRAIL kill | TWEAK-Fn14 inh | HSP90 confirm | FLuc counter
O=C(/C=C/c1c(F)cccc1Cl)c1ccc(O)cc1 | -7 | 24* | 23 | 21 | 13 | 61* | 6 | -28
COc1ccc(N=c2scc(C)n2CCCN2CCCC2=O)cc1 | 2 | -1 | 3 | 0 | -9 | 6 | x | x
COc1ccc(-n2ncc3c(NCCN4CCOCC4)ncnc32)cc1 | 53* | 26* | 1 | 0 | 16 | 59* | 27* | 19*
Cc1ccc(NC(=O)c2nnn(-c3ccc4c(c3)OCCO4)c2N)cc1 | -14 | -6 | 17 | 13 | x | 1 | x | x
Cc1nnc(N/N=C/c2ccccc2O)n1N | -17 | 58* | 7 | -7 | -4 | -5 | -4 | -18
COc1ccc(-n2ncc3c(NCCCN4CCOCC4)ncnc32)cc1 | 59* | 28* | -1 | 6 | 11 | 74* | 32* | 32*
CNC(=S)N/N=C/c1ccc(-c2ccc(C(=O)O)cc2)o1 | 1 | 34* | 46 | -4 | 5 | 14 | 37* | -2
Nn1cnnc1SCC(=O)Nc1ccc(C2CCCCC2)cc1 | -65 | 0 | 1 | 0 | 27 | -31 | x | x
O=C(C1CCC(=O)N(C2CCCC2)C1)N1CCN(c2ccccc2Cl)CC1 (stereo not drawn) | -14 | -1 | 1 | 13 | x | 13 | x | x
COc1ccc(C(=O)Nc2ccc3ccccc3c2)c(OC)c1 | -36 | 24* | 4 | 30 | x | 21 | 20* | 9.8*
CCOC(=O)/C(C#N)=C/c1cc(C)n(-c2ccccc2)c1C | 89* | 54* | -18 | 50* | 42 | 84* | 65* | 64*
O=c1c2c(nc3n1CCCCC3)sc1c(O)c(Br)ccc12 | 36 | 23* | -7 | 35 | 43 | 68* | 35* | 37*
CC1CCCCC12NC(=O)N(Cc1cc(=O)n3ccsc3n1)C2=O (stereo not drawn) | 2 | 2 | 2 | -4 | 7 | -7 | x | x
Cc1ccc(C)c(S(=O)(=O)N2CCC(c3nc4c(nnn4Cc4ccc5c(c4)OCCO5)c(=O)[nH]3)CC2)c1 | 7 | 21* | -5 | 9 | x | 26 | 25* | -4
Cn1c2ccccc2n2c(=O)c(=O)n(CC(=O)N3CCCc4ccccc43)nc12 | x | 1 | -7 | x | x | x | x | x
COc1cccc(C(=O)O/N=C(\N)c2ccccn2)c1 | 79* | 67* | u | 79* | x | 101* | 85* | 91*
Cc1[nH]c2ccccc2c1C(=O)NS(=O)(=O)Nc1ccc(Cl)cc1 | 8 | 18* | 2 | 1 | 2 | 8 | 1 | -2
CCN1CCN(CC(=O)Nc2nc3ccc(OC)cc3s2)CC1 | -16 | 0 | -6 | 11 | 25 | 17 | x | x
CCOC(=O)NC(CC(=O)O)c1ccc(OC)c(OC)c1 (stereo not drawn) | -3 | -1 | 6 | -17 | 40 | -10 | x | x
O=C(OCc1cn([C@@H]2C[C@H](c3ccccc3)N(C(=O)c3cccs3)C[C@H]2O)nn1)c1ccccc1 | 6 | x | x | -2 | x | -8 | x | x
Cc1nc(SCc2nnc(-c3ccc(Cl)cc3)o2)c2c3c(sc2n1)CCC3 | x | x | x | x | 14 | x | x | x
Cc1ccc(C(=O)O/N=C(\N)c2ccccn2)c(Cl)c1 | 86* | 94* | 76* | 91* | x | 105* | 96* | 91*
COC1=C/C(=C/c2c(O)c(C#N)c3ccccn23)C=CC1=O | 12 | 26* | 19 | -18 | 3 | 1 | 0 | -1
O=C(NC1CCCC1)C1c2ccccc2OCC(=O)N1Cc1cccnc1 (stereo not drawn) | -10 | x | x | 3 | x | -1 | x | x
Cc1cc(NC2CCCC2)n2ncc(-c3ccccc3)c2n1 | 81* | 59* | -1 | 59* | x | 90* | 71* | 70*
SMILES | TROY signal inh | HSP90 inh | Platelet DG rel | TRAIL sens C8 | PPC-1+TRAIL kill | TWEAK-Fn14 inh | HSP90 confirm | FLuc counter
NC(=O)c1ccc(N=Nc2c(O)c3ccccc3[nH]c2=O)cc1 | x | 14 | x | x | 21 | x | 12 | -15
O=C(CNC(=O)c1ccc(Br)cc1)N/N=C/c1cccnc1 | 3 | -3 | -7 | 10 | x | -18 | x | x
O=C(C1=C[C@H](c2csc3ccccc23)C[C@H](OCCCCO)O1)N1CCN(Cc2ccc3c(c2)OCO3)CC1 | 4 | 19* | -15 | -16 | -12 | 6 | -6 | -13
COc1cc(C2C(C#N)=C(N)Oc3n[nH]c(-c4cccs4)c32)cc(OC)c1O (stereo not drawn) | 10 | 24* | 4 | -9 | 13 | -9 | -3 | -7
O=C(CN1CSCC1=O)N1CCN(S(=O)(=O)c2cccc(F)c2)CC1 | -20 | x | x | 17 | x | -1 | x | x
CC(C)Oc1cccc(C(=O)NC(=S)Nc2ccccc2)c1 | 67* | 23* | -5 | 12 | 43 | 59* | 20* | 8
c1ccc(-c2cc3c(-n4cccc4)ncnc3o2)cc1 | -8 | 17* | 6 | 8 | 16 | 28 | -4 | -16
Cc1ccc(C(=O)Nc2nc3ccc(S(C)(=O)=O)cc3s2)s1 | -25 | -1 | 8 | 42 | 48 | 6 | x | x
COCCn1c(C)cc(C(=O)COC(=O)c2ccc(NC(=O)CC#N)cc2)c1C | 28 | 19* | 0 | 9 | 10 | 21 | 10 | 14*
Oc1c(N=Nc2ccccc2)sc2ccccc12 | 1 | 18* | 56* | 44 | 17 | 35 | 48* | 39*
COc1ccc(C2=NN(c3ccccc3)C(=O)/C2=C\c2ccc(O)c(OC)c2)cc1 | 20 | 25* | 11 | -5 | 11 | -52 | -10 | -5
CCc1nc2c(OCCOc3ccccc3)cccn2c1N(C)C(=O)C1CC1 | 0 | x | x | 0 | x | 19 | x | x
Cc1c(/C(O)=C2/C(=O)C(=O)N(Cc3cccnc3)C2c2ccccn2)cnn1-c1ccccc1 (stereo not drawn) | 91* | 75* | 6 | 6 | 10 | 101* | 24* | 30*
CC(C)(CO)NC(=O)C(Cc1ccccc1)N1C(=O)c2ccccc2C1=O (stereo not drawn) | -6 | -5 | 7 | -7 | x | 8 | x | x
